Most compounds without a hit are left out; they make up all but 5.7% or so of the library.
ssDAF12 agonist: activates DAF-12 receptor from parasite S. stercoralis; HEK293 ssDAF-12/GRIP1 lit1-tk-luc reporter, luminescence; % of 3 µM dafachronic acid response; activation, % at 6.8 µM; 370,000 tested, 1% active;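 active = activation above the mean over all tested compounds plus 3 SD, cut at about 0.9% in these data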;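 also: 0% = DMSO-only wells and 100% = 3 µM delta7-dafachronic acid wells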
DAX1 inh-1: NR0B1 (DAX1) inhibition | P51843 | HEK293 Gal4-DAX1 luciferase reporter, luminescence | inhibition, % at 6.75 µM | 340,000 tested, 0.99% active | AID 504766;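 active = inhibition above the mean over all tested compounds plus 3 SD, cut at about 4.2% in these data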;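 also: 0% = DAX1-transfected cells with DMSO and 100% = empty-vector control cells with DMSO; inhibition shows as a rise in luminescence from relieved DAX1 repression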
hcDAF12 agonist: H. contortus DAF-12 activation, primary screen; HEK293 hcDAF-12 lit1-tk-luc reporter, luminescence; 0% DMSO, 100% Δ7-dafachronic acid; activation, % at 6.8 µM; 370,000 tested, 1.4% active;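 active = activation above the mean of all tested compounds plus 3 SD, cut at about 5.5% in these data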;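 also: 100% = response to 3 µM Δ7-dafachronic acid high control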
hgDAF-12 ag: activates the H. glycines DAF-12 receptor ligand-binding domain | 370,000 tested, 1.8% active | HEK293 GAL4-hgDAF12 UAS-luciferase reporter, agonist luminescence; normalized to butyrate control | AID 687014 | activation, % at 6.8 µM;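 active = activation above a cutoff set at the mean of all screened compounds plus 3 SD, cut at about 10% in these data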;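 also: 0% = DMSO wells and 100% = sodium butyrate wells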
AHR activator: activates the human aryl hydrocarbon receptor | AID 2796 | 320,000 tested, 2.5% active | activation, % at 5 µM | AHR-responsive luciferase reporter cells, luminescence | P35869; in the data active = activation above about 47%;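 also: 0% = vehicle wells and 100% = reference agonist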
Target sequence (P35869 whole entry, looked up): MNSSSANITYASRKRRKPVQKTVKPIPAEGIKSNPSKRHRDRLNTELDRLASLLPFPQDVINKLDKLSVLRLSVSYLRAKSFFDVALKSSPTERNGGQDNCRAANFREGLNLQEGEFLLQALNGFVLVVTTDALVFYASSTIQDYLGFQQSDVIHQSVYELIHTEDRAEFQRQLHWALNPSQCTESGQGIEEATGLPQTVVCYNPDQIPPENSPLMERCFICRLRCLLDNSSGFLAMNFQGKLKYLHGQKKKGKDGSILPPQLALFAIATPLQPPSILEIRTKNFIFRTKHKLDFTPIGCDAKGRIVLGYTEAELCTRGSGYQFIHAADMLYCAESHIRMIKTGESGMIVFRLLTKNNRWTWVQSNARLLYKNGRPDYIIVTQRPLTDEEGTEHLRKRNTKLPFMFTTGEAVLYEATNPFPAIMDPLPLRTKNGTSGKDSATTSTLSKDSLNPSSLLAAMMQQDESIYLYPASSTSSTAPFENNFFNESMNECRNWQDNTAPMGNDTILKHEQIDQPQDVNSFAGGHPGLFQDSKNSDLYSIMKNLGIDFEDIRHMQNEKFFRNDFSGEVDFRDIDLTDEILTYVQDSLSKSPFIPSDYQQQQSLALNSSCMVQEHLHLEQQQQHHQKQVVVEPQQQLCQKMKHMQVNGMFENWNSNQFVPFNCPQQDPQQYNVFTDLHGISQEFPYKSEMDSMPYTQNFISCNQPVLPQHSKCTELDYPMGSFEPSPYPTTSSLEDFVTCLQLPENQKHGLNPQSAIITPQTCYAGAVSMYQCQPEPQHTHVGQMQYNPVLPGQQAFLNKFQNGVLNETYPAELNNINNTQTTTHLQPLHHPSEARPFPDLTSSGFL
DAX1 inh-2: DAX1 (NR0B1) inhibition, primary screen; HEK293T StAR-luciferase reporter, SF-1/DAX-1 repression relief; 370,000 tested, 1.1% active; AID 652010; inhibition, % at 6.8 µM;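 active = inhibition above the mean over all tested compounds plus 3 SD, cut at about 3.6% in these data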;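 also: 0% = DAX-1 cells with DMSO and 100% = cells lacking DAX-1 with DMSO; higher inhibition means more luminescence from relief of DAX-1 repression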
hgDAF12 conf: hgDAF-12 agonism, confirmation assay; AID 743050; shares compounds with hgDAF-12 ag; activation, % at 6.8 µM; HEK293 GAL4-hgDAF12 luciferase reporter, agonist mode; percent of butyrate response; 3,300 tested, 80% active;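 active = mean activation over triplicate wells above the hit cutoff derived from the earlier primary screen, cut at about 11% in these data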;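 also: 0% = DMSO low control and 100% = 2 mM sodium butyrate high control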
LXRb DAF12 ctr: LXR-beta agonism as DAF-12 counter-screen; HEK293 Gal4-LXR luciferase reporter, 24 h; shares compounds with hgDAF-12 ag; activation, % at 6.8 µM; AID 743051; 3,300 tested, under 10 active;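 active = mean activation of the triplicate above a set limit carried over from the primary screen, none filed active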
The depositor's hits bear a star; . = no result given.

SMILES	ssDAF12 agonist	DAX1 inh-1	hcDAF12 agonist	hgDAF-12 ag	AHR activator	DAX1 inh-2	hgDAF12 conf	LXRb DAF12 ctr
COc1cc(-c2noc(C3CCCN(C(=O)c4ccccc4)C3)n2)cc(OC)c1OC (stereo not given)	-2	-1	-2	-1	23	0	.	.
Cn1c(SCC(=O)Nc2ccc3c(c2)OCO3)nnc1C(F)(F)F	-1	0	0	0	28	-2	.	.
CC(C)Cc1cc(C(=O)NCc2cccs2)no1	1	3	2	19*	4	4.3*	13*	0
COc1cccc(C(=O)Nc2ccc(C3CC3(Cl)Cl)cc2)c1 (stereo not given)	1.2*	0	2	19*	73*	3	18*	1
C=CCNc1nc(NCc2ccc(N(C)C)cc2)c2sc(-c3ccccc3)cc2n1	0	.	2	15*	.	4.5*	10	0
COc1ccc(-n2c(SC(CN3CCCCC3)CN3CCCC3=O)nc3ccccc3c2=O)cc1 (stereo not given)	-1	-1	-1	-1	3	-1	.	.
COc1cc(Cl)ccc1OCc1cc(C(=O)N2CCN(C)C(=O)[C@@H]2C)no1	0	3	5.8*	14*	.	3	13*	0
COCCNC(=S)NNC(=O)c1cc(C2CC2)nc2ccccc12	-1	1	-1	3	.	0	.	.
O=C(NCc1ccncc1)c1ccc2nc(Cc3ccccc3F)oc2c1	-2	-1	-1	-2	22	-3	.	.
CC1Cc2c([nH]c3ccccc23)C(=O)N1 (stereo not given)	-1	-1	-2	3	-2	-1	.	.
Cc1[nH]c2ccccc2c1/C=N/NC(=O)CCC(=O)NCc1ccccc1	1	1	2	6	18	0	.	.
O=C(N/N=C/C(Br)=C/c1ccccc1)c1cccs1	1	4.5*	3	24*	9	3	15*	1
O=C(Nc1cccc(Cl)c1)Nc1nnc([C@@H]2C[C@H](O)[C@@H](CO)O2)s1	-1	.	2	16*	.	2	10	0
CCN1CCCC1CNC(=O)C(=O)NCCc1ccc(OC)c(OC)c1 (stereo not given)	-1	2	-2	-1	-1	0	.	.
CC(C)N1CCc2c(sc(NC(=O)C(F)F)c2-c2nc3ccccc3s2)C1	-2	.	0	5	.	.	.	.
CCCCNC(=S)N(CCN(C)C)Cc1cc2cc3c(cc2[nH]c1=O)OCCO3	-1	3	1	0	11	0	.	.
COc1ccc(N/C=C/C(=O)c2ccc(Cl)cc2)cc1	1	1	3	13*	-2	4	16*	1
CC(OC(=O)CCCN=C1NS(=O)(=O)c2ccccc21)C(=O)N(C)c1ccccc1 (stereo not given)	0	1	-1	1	7	0	.	.
COc1ccc(C(=O)c2[nH]c(N)c(C(=O)NCCc3c[nH]c4ccccc34)c2-c2ccc(Br)cc2)cc1	1	.	3	0	.	1	.	.
COc1ccc(NC(=O)C2=Cc3cccc(OC)c3OC2)cc1	-1	2	0	15*	3	2	10	0
COc1ccc(C(=O)Nc2cccc(OC(=O)c3ccco3)c2)cc1	0	-1	4	14*	3	2	14*	1
CC(C)(C)c1ccc(C(=O)Nc2cccc([N+](=O)[O-])c2)cc1	0	2	3	14*	2	3	14*	0
CCOc1ccc(-c2nnc(-c3ccccc3)o2)cc1	1	1	6.0*	14*	-7	3	12*	1
Cc1cc(=O)[nH]c(N/N=C/c2c(C)nn(-c3ccccc3)c2C)n1	-1	0	0	-6	3	-1	.	.
Cc1ccc(OCCCC(=O)Nc2nc3ccccc3[nH]2)cc1	-1	0	-1	1	4	0	.	.
SMILES	ssDAF12 agonist	DAX1 inh-1	hcDAF12 agonist	hgDAF-12 ag	AHR activator	DAX1 inh-2	hgDAF12 conf	LXRb DAF12 ctr
CC(=O)Oc1ccc(-c2csc(Nc3ccccn3)n2)cc1	0	2	6	16*	.	3.9*	14*	1
Oc1ccccc1N1CCN(c2ccc3ccccc3n2)CC1	1	2	5	16*	10	2	15*	1
COc1ccc(Cl)cc1C(=O)Nc1ccc(NC(=O)C(C)C)cc1	-2	-1	-3	-1	20	-1	.	.
Cc1cc(-c2ccccc2)nc(N/N=C/c2ccccc2)n1	0	0	4	5	15	0	.	.
CC(=O)N1CCc2cc(N=NC3=C(O)CCCC3=O)ccc21	-1	4	4	15*	0	2	16*	0
CC(C)(C)c1ccc(-c2nnc(SCC(=O)Nc3ccc(S(=O)(=O)Nc4nccs4)cc3)n2-c2ccc(Cl)cc2)cc1	-1	.	-1	3	.	1	.	.
Cc1ccc2[nH]c3c(c2c1)CC/C(=C/c1ccccc1)C3=O	0	2	3	3	5	1	.	.
O=S(=O)(c1cccc(-c2csc(-c3cccnc3)n2)c1)N1CCOCC1	-2	-1	-3	0	44	-1	.	.
CN1CCN(c2ccccc2NC(=O)c2ccc(Br)o2)CC1	-1	0	0	2	19	-1	.	.
Brc1ccc(/C=N/Nc2ccccn2)cc1	1	1	2	15*	9	2	11*	0
CC(C)(C)OC(=O)N1CCC[C@H]1C(=O)N/N=C/c1cccc2nccnc12	-2	.	0	-1	13	0	.	.
Nc1nnc(-c2ccc(Cl)cc2Cl)s1	-1	1	2	15*	-1	1	10	0
O=C(NCCc1ccccc1)c1c(F)cccc1F	0	1	3	14*	3	3.9*	12*	1
O=C(Nc1ccc(F)c(Cl)c1)[C@@H]1O[C@H](CO)[C@H](O)[C@H](O)[C@H]1O	-1	.	1	-4	.	0	.	.
CCc1ccc(C(=O)Nc2cc3c(cc2Cl)OCCCO3)cc1	1	4	3	14*	-1	3	14*	1
CCCCC(=O)N1CCCC(c2nc(-c3cccc(OC)c3)no2)C1 (stereo not given)	-1	2	1	15*	17	2	6	0
O=C(Nc1ccc2c(c1)CCC2)c1cnccn1	0	3	3	17*	3	4.4*	15*	1
